Screening data: PubChem BioAssay, several laboratories
Compounds with a hit are over-represented: about 2.2% of the library has one in this group of screens.
proKLK7 act: activates the human kallikrein-7 zymogen; purified proKLK7, EDANS-DABCYL substrate fluorescence; 100% is mature enzyme control, 0% vehicle; activation, % at 7 µM; 370,000 compounds, 0.9% hits; AID 652039;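 active means activation above the mean of all tested compounds plus 3 SD, computed per campaign excluding outliers beyond control limits, cut at about 13% in these data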
ADAM17 inh: ADAM17 inhibition, QFRET primary screen. 370,000 compounds, 0.83% hits. inhibition, % at 6.95 µM. AID 720648. recombinant ADAM17, EDANS/DABCYL FRET peptide cleavage. P78536;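 active means inhibition above the mean of compounds lying between control limits plus 3 SD, set per campaign, cut at about 8.5% in these data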
Target sequence (P78536 215-824 limits assumed): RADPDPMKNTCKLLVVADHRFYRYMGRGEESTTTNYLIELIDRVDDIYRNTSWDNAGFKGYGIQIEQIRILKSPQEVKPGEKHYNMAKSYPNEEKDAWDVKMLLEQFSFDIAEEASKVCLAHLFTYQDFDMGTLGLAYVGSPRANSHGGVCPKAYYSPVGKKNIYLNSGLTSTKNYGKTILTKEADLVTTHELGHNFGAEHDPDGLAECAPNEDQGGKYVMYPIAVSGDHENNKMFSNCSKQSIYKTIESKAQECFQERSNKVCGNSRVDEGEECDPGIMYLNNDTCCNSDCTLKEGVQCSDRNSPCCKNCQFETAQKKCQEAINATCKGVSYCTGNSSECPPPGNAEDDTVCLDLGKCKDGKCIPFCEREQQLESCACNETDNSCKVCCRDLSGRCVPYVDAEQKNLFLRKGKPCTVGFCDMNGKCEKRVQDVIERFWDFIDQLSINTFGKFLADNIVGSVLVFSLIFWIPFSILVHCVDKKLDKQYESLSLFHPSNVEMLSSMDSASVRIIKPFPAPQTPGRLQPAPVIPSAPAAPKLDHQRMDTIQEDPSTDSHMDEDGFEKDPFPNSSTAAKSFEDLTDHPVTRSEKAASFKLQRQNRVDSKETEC
ADAM10 inh: inhibits human ADAM10 | O14672 | recombinant ADAM10, EDANS/DABCYL FRET peptide cleavage, 3 h | inhibition, % at 7 µM | 370,000 compounds, 0.62% hits | AID 720582;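 active means inhibition above a per-campaign cutoff equal to the mean of compounds falling between control-based bounds plus 3 SD, cut at about 20% in these data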
GC-A act: GC-A (human) enzyme activation; AID 1671463; 370,000 compounds, 0.14% hits; P16066; HEK293 GC-A cells, cGMP TR-FRET, EC30 ANP; 0% at EC30 ANP, 100% saturating ANP; activation, % at 10 µM; in the data active means activation above about 40%
GC-B act: GC-B (human) receptor activation; P20594; HEK293-GC-B cells, CNP EC30, cGMP TR-FRET; 0% at EC30 CNP, 100% saturating CNP; activation, % at 10 µM; 370,000 compounds, 0.11% hits; AID 1920062;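 active means activation at 10 µM reaching about 35% in either raw or pattern-adjusted values, limit read from the data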
ADAM10 confirm: confirmation of inhibitors of human ADAM10. shares compounds with ADAM10 inh. ADAM10 QFRET peptide cleavage, EDANS fluorescence. inhibition, % at 6.95 µM. 2,100 compounds, 1% hits;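 active means inhibition above about 20% chosen separately for each screening run, limit read from the data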
ADAM17 counter: inhibits human ADAM17 in ADAM10 exosite counter-screen; shares compounds with ADAM10 inh; inhibition, % at 6.95 µM; ADAM17 QFRET peptide cleavage, EDANS fluorescence; 2,100 compounds, 0.5% hits;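 active means mean triplicate inhibition above the solvent-only control wells' mean plus 3 SD, cut at about 12% in these data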
ADAM10 counter: inhibits human ADAM10 in ADAM17 exosite counter-screen; shares compounds with ADAM17 inh; recombinant ADAM10, EDANS/DABCYL FRET peptide cleavage, 3 h; inhibition, % at 6.95 µM; 2,900 compounds, 47% hits; AID 743256;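 active means mean inhibition over the triplicate runs exceeds the activity threshold set in the earlier primary screen, cut at about 20% in these data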
ADAM17 confirm: confirmation of inhibitors of human ADAM17 | shares compounds with ADAM17 inh | recombinant ADAM17, EDANS/DABCYL QFRET peptide cleavage | inhibition, % at 6.95 µM | 2,900 compounds, 65% hits;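 active means mean inhibition across replicates above the hit cutoff set in the primary screen, cut at about 8.5% in these data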
Each line names hits and unclear results; the compound was inactive in the other large screens (follow-up assays come after a bar, where shown).

CCCC(NS(=O)(=O)c1ccc(C)cc1)C(=O)O (stereo not given)	none
OC(c1ccccc1)(c1nc(-c2cccc(F)c2)cs1)C(F)(F)F (stereo not given)	ADAM17 inh 12, ADAM10 inh 33 | ADAM10 confirm inactive | ADAM17 counter inactive | ADAM10 counter 39 | ADAM17 confirm 18
Cc1nnc(SCC(=O)Nc2cccc(S(N)(=O)=O)c2)n1-c1ccccc1	none
COc1ccc(C(=O)NC(=S)Nc2ccc(N3CCCC3)cc2)cc1	none
Cc1cc(C)c2c(=O)n3c(nc2c1)C(Cc1ccc(O)cc1)NC(=O)c1cc2ccccc2cc1-3 (stereo not given)	ADAM10 inh 23 | ADAM10 confirm 21 | ADAM17 counter inactive
Cc1nc(SCC(N)=O)[nH]c(=O)c1C	none (no result: proKLK7 act)
Cc1cc(Cl)ccc1NC(=S)NCCc1ccc(Cl)cc1	ADAM17 inh 9.8, ADAM10 inh 25 | ADAM10 confirm inactive | ADAM17 counter inactive | ADAM10 counter inactive | ADAM17 confirm inactive
CCC(C)NS(=O)(=O)c1ccc(NC(=O)C(Sc2ccccc2)c2ccccc2)cc1 (stereo not given)	ADAM17 inh 20, ADAM10 inh 41 | ADAM10 confirm inactive | ADAM17 counter inactive | ADAM10 counter 42 | ADAM17 confirm 22
CC(C)(C)c1ccc(-n2nc(C(N)=O)c(O)cc2=O)cc1	none
CCOC(=O)[C@]12CCCCC/C=C\1N(Cc1ccc(OC)cc1)C(=O)[C@H]2CC(=O)NCc1cccs1	none
O=S(=O)(Nc1ccc(C(O)(C(F)(F)F)C(F)(F)F)cc1)c1cccc2ccccc12	ADAM17 inh 11, ADAM10 inh 34 | ADAM10 confirm inactive | ADAM17 counter inactive | ADAM10 counter 40 | ADAM17 confirm 21
COc1cc(-c2nnc(COc3ccc4ccccc4c3)o2)cc(OC)c1OC	ADAM17 inh 10, ADAM10 inh 21 | ADAM10 confirm inactive | ADAM17 counter inactive | ADAM10 counter 22 | ADAM17 confirm 15
OC(c1ccccc1)(c1nc(-c2ccc3c(c2)OCO3)cs1)C(F)(F)F (stereo not given)	ADAM17 inh 9.2, ADAM10 inh 23 | ADAM10 confirm inactive | ADAM17 counter inactive | ADAM10 counter 25 | ADAM17 confirm 14
CCC1CO/C(=C(\C(Cl)=C(Cl)Cl)[N+](=O)[O-])N1 (stereo not given)	ADAM17 inh 13, ADAM10 inh 33 | ADAM10 confirm inactive | ADAM17 counter inactive | ADAM10 counter 30 | ADAM17 confirm 17
Cc1ccc(C)c(OCCC(=O)OCC(=O)Nc2cc(S(=O)(=O)N3CCCCC3)ccc2C)c1	ADAM17 inh 11, ADAM10 inh 25 | ADAM10 confirm inactive | ADAM17 counter inactive | ADAM10 counter 45 | ADAM17 confirm 21
CC1(Cc2ccccc2OC(F)(F)F)C(=O)Nc2ccc(-c3ccsc3)cc21 (stereo not given)	ADAM17 inh 10, ADAM10 inh 30 | ADAM10 confirm inactive | ADAM17 counter inactive | ADAM10 counter 24 | ADAM17 confirm 14
O=C1OCCN1C(=O)[C@H]1[C@H](c2ccc([N+](=O)[O-])cc2)C(c2ccc(F)cc2)=NN1c1ccc(Br)cc1	ADAM17 inh 9.2, ADAM10 inh 22 | ADAM10 confirm inactive | ADAM17 counter inactive | ADAM10 counter 20 | ADAM17 confirm 13
C=CCN1C(=O)[C@H](CC(=O)N2CCN(C(=O)c3ccco3)CC2)[C@@]2(C(=O)OCC)CCCC=C12	none
